This is an account of results in PubChem BioAssay (NCI).

This is part of a sample that, as a whole, favours compounds with a hit. Of some 83,000 tested, about 20% had one in any assay.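 Treatment: one concentration, 48 hours, 96-well format. Scoring: percent growth, with anything below 10 considered active.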 Values without a mark were called inactive. Active and inactive are the calls of the source.

What all share (assay): NCI-60 one-dose screen, 48 h (100 = growth as untreated, 0 = no growth, -100 = all killed)
What all share (settings): 10 µM unless noted

The test system of assay [1] is K-562 leukemia.
The subject of assay [2] is MALME-3M melanoma.
The test system of assay [3] is MDA-MB-231 breast.
Assay [4] concerns RXF 393 renal.
Assay [5] relates to SF-268 CNS.
Assay [6] relates to SF-295 CNS.
For assay [7], the system named is SF-539 CNS.
In assay [8] the test system is UACC-257 melanoma.
Assay [9] concerns M14 melanoma.
Assay [10] concerns HCT-15 colon.
In assay [11] the test system is HT29 colon.
For assay [12], the system named is SNB-75 CNS.
For assay [13], the system named is SNB-19 CNS.
In assay [14] the test system is U251 CNS.
Assay [15] deals with PC-3 prostate.
Assay [16] concerns SK-MEL-5 melanoma.
The subject of assay [17] is UACC-62 melanoma.
Assay [18] relates to LOX IMVI melanoma.
The subject of assay [19] is SK-MEL-28 melanoma.
For assay [20], the system named is SK-MEL-2 melanoma.

As to `Cc1sc2nc(NCc3ccccc3Cl)[nH]c(=O)c2c1C`, the growth was 54.8% in assay [1]; 100% in assay [2]; 73% in assay [3]; 94.3% in assay [4]; 87.6% in assay [5]; 80.2% in assay [6]. Besides, the growth in assay [7] was 77.7%; in assay [8] it was 106%; in [9], 105%; in assay [10], 47.3%; in assay [11], 103%; in assay [12] it was 82.8%. For the same compound, the growth was 102% in assay [13]; 72.9% in assay [14]; 73.9% in assay [15]; 72.9% in assay [16]; 75.8% in assay [17]; 68.8% in [18]. Besides, the growth in assay [19] is 98.6%; in assay [20], 106%.

For `O=C(CN1CCOCC1)NNc1ncnc2ccccc12`, the growth is 0.401% (active) in [1]; -74.5% (active) in [2]; 2.91% (active) in assay [3]; -39.7% (active) in [4]; 97.4% in [5]; 95.9% in assay [6]. The growth in assay [7] was 82.1%; in assay [8], 86.3%; in assay [9] it was 55.2%; in assay [10] it was 70.8%; in assay [11], 92%; in [12], 72.7%. The growth is 102% in assay [13]; 85.3% in assay [14]; 78.3% in assay [15]; 98.2% in assay [16]; 83.1% in [17]; 9.78% (active) in assay [18]. Also, the growth was 71.1% in assay [19] and 96.3% in [20].

Consider `O=C(CSc1nc2sc3c(c2c(=O)n1-c1ccc(Cl)cc1)CCCC3)N/N=C/c1ccc(F)cc1`, for which the growth is 45.4% in [1]; 100% in assay [2]; 86.2% in assay [3]; 118% in [4]; 102% in assay [5]; 106% in assay [6]. For the same compound, the growth in assay [7] was 102%; in assay [8] it was 109%; in [9], 90.5%; in [10], 73.9%; in assay [11], 60.6%; in [12] it was 107%. The growth is 101% in assay [13]; 67.1% in assay [14]; 87.1% in assay [15]; 103% in assay [16]; 97% in assay [17]; 95.9% in assay [18]. The growth in assay [19] is 108%; in assay [20] it was 136%.

For the compound `COc1cc(OC)c(C2SCC(=O)N2Nc2ncnc3ccccc23)cc1OC` (configuration not stated), the growth in assay [1] is 105%; in [2], 96.2%; in [3] it was 98.8%; in [4], 124%; in [5], 107%; in assay [6], 102%. Further, the growth is 95.3% in [7]; 108% in [8]; 107% in assay [9]; 103% in [10]; 113% in assay [11]; 101% in assay [12]. Besides, the growth in [13] is 99.4%; in assay [14] it was 105%; in [15] it was 107%; in [16], 102%; in assay [17], 97.6%; in assay [18], 117%. In addition, the growth is 104% in [19] and 123% in assay [20].

As to `COc1ccc(COc2ccc(/C=C3/C(=O)Nc4cc(Cl)ccc43)cc2)cc1`, the growth is 113% in [1]; 86.6% in assay [2]; 91.2% in assay [3]; 105% in [4]; 99.5% in assay [5]; 101% in assay [6]. The growth is 85.8% in [7]; 106% in [8]; 97.7% in [9]; 104% in assay [10]; 107% in assay [11]; 83.8% in assay [12]. Besides, the growth is 100% in [13]; 96.8% in assay [14]; 86.1% in assay [15]; 96.7% in assay [16]; 88.6% in assay [17]; 94.8% in [18]. The results for the growth in [19] and in assay [20] were 98.7% and 114%, respectively.

As for `NS(=O)(=O)c1ccc(Nc2nc(SCC(=O)c3ccc(Cl)cc3)nc3ccccc23)cc1`, the growth was 84% in assay [1]; 92.8% in assay [2]; 87.9% in [3]; 103% in assay [4]; 104% in [5]; 95.1% in [6]. Moreover, the growth in [7] is 88.3%; in assay [8], 102%; in assay [9] it was 97%; in [10], 86.6%; in assay [11], 105%; in assay [12], 75.3%. For the same compound, the growth in assay [13] is 97.8%; in assay [14] it was 95.2%; in assay [15], 89.9%; in assay [16] it was 95.3%; in assay [17], 79.4%; in assay [18], 99.5%. Besides, the growth in [19] and in assay [20] was 100% in each case.

Turning to `COc1cc2cc(Oc3ccc(NC(=O)c4cccc(C(F)(F)F)c4)cc3)c(C)nc2cc1OCCN1CCCCC1`, the growth was -48.2% (active) in assay [1]; -86.1% (active) in [2]; -100% (active) in assay [3]; -16% (active) in [4]; 81.5% in assay [5]; 7.09% (active) in assay [6]. In addition, the growth in [7] is -68.8% (active); in [8] it was -87.3% (active); in [9] it was -86.7% (active); in assay [10], -88.8% (active); in assay [11], -50.7% (active); in assay [12] it was 90.8%. Besides, the growth was 90.2% in [13]; -63.8% (active) in assay [14]; 33.1% in assay [15]; 38.7% in assay [16]; -65.8% (active) in [17]; -93.6% (active) in assay [18]. Besides, the values for the growth in [19] and in [20] were -88.5% (active) and 74%, respectively.

On to `N#Cc1c(-c2ccc(Cl)cc2)nc(SCc2ccc(F)cc2)nc1N1CCNCC1`, for which the growth was -34.5% (active) in [1]; 88.3% in [2]; 16.2% in assay [3]; 58.5% in assay [4]; 73.3% in assay [5]; 96.8% in assay [6]. Moreover, the growth in [7] is 75.9%; in assay [8], 86.4%; in assay [9], 72.8%; in assay [10], 1.29% (active); in assay [11], -51.8% (active); in assay [12] it was 65.3%. Also, the growth in assay [13] was 76.6%; in [14], -71.5% (active); in assay [15], 53.8%; in [16], 62.5%; in [17], 95%; in [18], -59.2% (active). Moreover, the growth in assay [19] is 99.3%; in assay [20], 111%.

Take `O=C1/C(=C/C2=Cc3ccccc3OC2)SC(=S)N1c1ccc(F)cc1`: the growth in assay [1] is 91%; in [2] it was 101%; in assay [3], 99%; in assay [4], 106%; in assay [5] it was 111%; in assay [6], 102%. Further, the growth in [7] was 98.5%; in assay [8], 108%; in [9], 103%; in assay [10], 105%; in [11], 118%; in [12], 100%. Also, the growth in [13] is 93.2%; in assay [14], 94.9%; in assay [15] it was 115%; in assay [16], 100%; in [17] it was 97.4%; in assay [18] it was 92.5%. For the same compound, the figures for the growth in [19] and in [20] were 97.9% and 120%, respectively.

For `CN1C(=O)N(c2ccccc2)C2N=C(N/N=C/c3ccccc3)SC21` (configuration not stated), the growth in assay [1] was 12%; in [2], 47.9%; in assay [3] it was 31.9%; in assay [4] it was -2.78% (active); in [5], 55%; in [6], 30.5%. In addition, the growth is -6.36% (active) in [7]; 64% in assay [8]; -18.9% (active) in assay [9]; 30.3% in assay [10]; 3.18% (active) in assay [11]; -13.5% (active) in [12]. In addition, the growth in assay [13] is 53%; in assay [14] it was 15.8%; in assay [15] it was 33%; in assay [16] it was 5.76% (active); in assay [17], 44.4%; in [18], 23.2%. The growth in assay [19] was 61.3%; in [20] it was -3.76% (active).

As for `COc1ccc(/C=C2\SC(=Nc3cc(C)on3)NC2=O)cc1`, the growth in assay [1] was 100%; in assay [2], 95.9%; in assay [3], 106%; in assay [4], 102%; in assay [5], 104%; in [6], 95.2%. Besides, the growth was 99.3% in [7]; 96.7% in assay [8]; 92.2% in assay [9]; 99.3% in [10]; 108% in assay [11]; 97% in assay [12]. Further, the growth was 96.4% in assay [13]; 109% in [14]; 96.7% in [15]; 99.3% in assay [16]; 95.1% in [17]; 106% in assay [19]. Besides, the growth in assay [20] is 115%.

As for `COc1cc(/C=C/C(=O)c2ccc(C(F)(F)F)cc2)ccc1Oc1nc(NCCO)nc(N2CCOCC2)n1`, the growth in assay [1] is 6.49% (active); in [2], 85.7%; in [3] it was 92.9%; in [4] it was 90.8%; in assay [5], 87.3%; in [6] it was 96%. The growth in assay [7] was 98.2%; in [8] it was 97.4%; in assay [9], 97.6%; in assay [10], 70.5%; in [11], 96.2%; in assay [12], 91.4%. For the same compound, the growth in assay [13] is 87.6%; in [14] it was 70.1%; in assay [15], 87.2%; in assay [16] it was 94%; in assay [17], 78.7%; in assay [19] it was 96.1%. In [20], the growth is 98.8%.

Consider `Cc1cc(=O)oc2cc(OCCCOc3ccc(/C=C/C(=O)Nc4ccc(Cl)cc4)cc3)ccc12`, for which the growth in [1] is 69.1%; in [2], 56.6%; in assay [3] it was 69.7%; in assay [4], 44.9%; in assay [5], 66.9%; in [6], 77.7%. In addition, the growth is 75.6% in [7]; 81.5% in assay [8]; 74.2% in assay [9]; 60.4% in [10]; 98.1% in assay [11]; 73.3% in [12]. The growth in assay [13] was 89.6%; in [14], 56.4%; in assay [15], 67.7%; in assay [16] it was 55.9%; in assay [17], 75.7%; in [18], 40.8%. Besides, the growth is 75.8% in [19] and 80.4% in [20].

Regarding `O=C(N/N=C/c1ccc(Cl)s1)c1[nH]c2ccc(Br)cc2c1-c1ccccc1`, the growth in [1] was 6.77% (active); in assay [2], 53.4%; in assay [3] it was 1.52% (active); in [4] it was 71.7%; in assay [5], 42.1%; in assay [6], 15.5%. Further, the growth is 3.35% (active) in [7]; 52% in [8]; 5.47% (active) in [9]; 15.6% in assay [10]; 3.1% (active) in assay [11]; 28.1% in [12]. For the same compound, the growth was 33.2% in [13]; 16.5% in assay [14]; 30.2% in [15]; -23% (active) in assay [16]; 41.4% in [17]; 61.6% in assay [19]. The growth in assay [20] is 13.1%.
